From PubChem BioAssay
Hits are enriched below; roughly 6.1% of the tested compounds scored in any of these assays.
S2 tox: cell viability loss in ATXN counter-screen | AID 651635 | S2 cells (HEK-293 line with an ATXN2-luciferase reporter) viability, CellTiter-Fluor protease fluorescence, 24 h | actives 0.49% (n = 400,000) | Potency, µM (titrated, usually from 56.7 µM), most hits filed as cytotoxic; note: nearly all actives have a fitted effect of over 40% in size
TGFb inhibitor: blocks TGF-b signaling. Potency, µM (doses to about 46.1 µM), without a hit: top-dose activity, negative = inhibition, hits mostly inhibitors. AID 588855. actives 1.2% (n = 410,000). HepG2 CAGA-GFP TGF-b/SMAD3 reporter, GFP fluorescence, 18 h; TGF-beta stimulated, 500 pg/mL final; note: % is set by controls: 0 for no effect and ±100 for the full control effect; nearly all actives have a fitted effect of over 65% in size
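HEPG2 CAGA-GFP reporter cells (1000/well, DMEM with 1% FBS) received compounds, then recombinant TGF-beta at 500 pg/mL final for 18 hours at 37 degrees C. Per-cell GFP summed per well was normalised to unstimulated and stimulated DMSO controls before curve fitting.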
RORg inh: blocks mouse ROR gamma transcriptional activity | P51450 | Drosophila S2 Gal4-RORgamma UAS-luciferase reporter, 20 h | Potency, µM (titrated, usually from 53.6 µM), for the others: top-dose activity change, negative = inhibition, actives largely listed as inhibitors | actives 5.4% (n = 310,000) | AID 2551; note: % is set by controls: 0 for no effect and ±100 for the full control effect; nearly all actives have a fitted effect of over 60% in size
Target sequence (P51450 whole entry, looked up, the tested form may be a part): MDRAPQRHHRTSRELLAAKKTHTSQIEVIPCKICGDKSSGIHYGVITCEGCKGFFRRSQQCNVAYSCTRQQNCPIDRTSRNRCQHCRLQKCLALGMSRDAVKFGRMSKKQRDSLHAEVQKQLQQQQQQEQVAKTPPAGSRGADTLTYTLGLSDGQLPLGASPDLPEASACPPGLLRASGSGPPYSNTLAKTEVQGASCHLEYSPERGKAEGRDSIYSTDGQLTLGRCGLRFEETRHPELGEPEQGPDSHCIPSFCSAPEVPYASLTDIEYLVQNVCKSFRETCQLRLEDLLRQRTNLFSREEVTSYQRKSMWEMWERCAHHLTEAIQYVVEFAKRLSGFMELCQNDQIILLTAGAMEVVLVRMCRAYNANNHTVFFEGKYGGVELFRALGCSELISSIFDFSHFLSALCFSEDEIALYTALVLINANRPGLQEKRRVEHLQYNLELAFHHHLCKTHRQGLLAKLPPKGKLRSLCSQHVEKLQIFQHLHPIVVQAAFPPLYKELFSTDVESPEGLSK
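Read-out: Photinus luciferase luminescence; inhibitors lower reporter signal. Insect Schneider cells with Gal4-ROR gamma fusion under metallothionein promoter, UAS reporter; 700 uM final copper sulfate induction, 20 hr, ambient temperature.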
VP16 counter: Gal4-VP16 reporter inhibition counter-screen; Drosophila S2 Gal4-VP16 UAS-luciferase, luminescence, 20 h; Potency, µM (series often up to 53.6 µM), inactives show at the highest dose activity, negative = inhibition, usual class: inhibitors; actives 3.5% (n = 310,000); AID 2546;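 note: Gal4-VP16 expression switched on by copper sulfate through the metallothionein promoter; % is set by controls: 0 for no effect and ±100 for the full control effect; nearly all actives have a fitted effect of over 50% in size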
ATXN2 expr inh: reduces ATXN2 reporter expression in HEK-293 cells; HEK-293 ATXN2-luciferase reporter, luminescence, 24 h; Potency, µM (top dose mostly 57 µM), without a hit: at the top dose activity change, negative = inhibition, actives largely listed as inhibitors; actives 0.72% (n = 360,000); AID 1745845; note: % is set by controls: 0 for no effect and ±100 for the full control effect; nearly all actives have a fitted effect of over 55% in size
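ATXN2-luciferase reporter cells (luciferase flanked by upstream and downstream ATXN2 gene portions) were treated 24 h at 37 °C with compounds at up to 57 uM. SteadyGlo luminescence gave expression; GF-AFC fluorescence gave viability.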
HepG2 tox: counter-screen for TGF-b inhibitors: cytotoxicity in HepG2 cells; actives 0.76% (n = 410,000); Potency, µM (doses to about 46.1 µM), inactives show at the highest dose activity change, negative = cytotoxicity, most hits filed as cytotoxic; AID 588856; HepG2 CAGA-GFP viability, ATP luminescence, 18 h
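HepG2 CAGA-GFP cells (1000/well, DMEM with 1% FBS) received compound, then TGF-beta at 500 pg/mL final, and were incubated 18 hours at 37 degrees C. Viability was read by CellTiter-Glo luminescence. Media-only wells were set as complete cell-killing and DMSO as no toxicity.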
Starred values were filed as active, the others as inactive; i = inactive; u = inconclusive; x = no result shown; [ ] = remark or other dose. Calls come from the whole dose curve; as a rule, active = well fitted curve in the direction sought with a large enough effect; inconclusive = small, poorly fitted or top-dose-only effect, or another doubt; inactive = no such curve, though single readings can be large; an effect the other way counts as inactive or inconclusive. Potency is the fitted concentration of half-maximal effect.

SMILES	S2 tox	TGFb inhibitor	RORg inh	VP16 counter	ATXN2 expr inh	HepG2 tox
Nc1ncnc(Oc2cccc3cccnc23)c1[N+](=O)[O-]	i	u	4.47µM*	8.91µM*	-15.1%	-51.9%
C=CCNC(=S)/N=c1/ccccn1CC	u	u	10µM*	-2.1%	-0.3%	-3.3%
Cc1ccc(C)c(S(=O)(=O)NCC(c2ccco2)S(=O)(=O)c2ccc(F)cc2)c1 (centres undefined)	x	11.2µM*	x	x	x	-37.3%
CN(C)CCCN(C(=O)c1ccc(C(=O)c2ccccc2)cc1)c1nc2cc3c(cc2s1)OCCO3	i	14.1µM*	-35.5%	-8.5%	-19.6%	-89.3%
COc1ccc(CC(=O)NNC(=O)COc2ccc(Br)cc2C)cc1OC	i	-8.2%	0.1%	-2.2%	-8.3%	10.6%
Cn1c(=O)c([N+](=O)[O-])c(N2CCSCC2)c2ccccc21	i	-3.4%	13.6%	u	-18.0%	-18.3%
Cc1ccc(C(=O)N/C(=C\c2ccc(-c3ccc(Br)cc3)o2)C(=O)NCCCN(C)C)cc1	31.6µM*	7.08µM*	u	u	10µM*	4.47µM*
COC(=O)c1cc2oc3ccccc3c2n1CC(=O)Nc1ccc(OC)c(OC)c1	i	-30.5%	x	x	4.9%	-38.4%
CC(C)(C)c1csc(NNC(=O)c2ccc(Cl)cc2)n1	i	u	0.447µM*	7.08µM*	u	7.6%
Cc1ccc2ncc(C(=O)c3ccc(C)c(C)c3)c(S(=O)(=O)c3ccccc3)c2c1	i	30.5%	x	x	u	-8.0%
Cc1cc(SC(C)C(=O)NCC(=O)Nc2ccc(F)c(F)c2F)nc2ccccc12 (centres undefined)	u	0.0%	10µM*	u	u	-1.0%
O=C[C@H](O)[C@@H](O)[C@H](O[C@H]1O[C@H](CO)[C@@H](O[C@H]2O[C@H](CO)[C@@H](O)[C@H](O)[C@H]2O)[C@H](O)[C@H]1O)[C@H](O)CO	i	x	x	x	x	x
COc1ccc2nc(NC(=O)c3nc(S(=O)(=O)Cc4ccccc4)ncc3Cl)sc2c1	x	7.94µM*	x	x	x	10µM*
Cn1cnnc1Sc1ccc(C(=O)OCC(=O)Nc2ccccc2)cc1[N+](=O)[O-]	i	-1.8%	-13.5%[10 µM]	-13.7%	6.1%	2.2%
CSc1nc2nc3c(cc2c(=O)n1-c1ccccc1C)CCCC3	u	u	-15.3%	5.01µM*	u	17.1%
COCCCNC(=O)CCCN1C(=O)CCn2nc(-c3cn(C)c4ccccc34)cc21	i	0.8%	x	x	14.0%	-4.7%
CCOc1ccc(NC(=S)NCc2ccc3c(c2)OCO3)cc1	i	0.0%	7.94µM*	u	12.6%	-15.3%
COC(=O)C1=C(C)Nc2nc3ccccc3n2C1c1cc(OC)c(OC)c(OC)c1 (centres undefined)	i	-13.4%	12.6µM*	-13.8%	50.6%	-25.6%
COc1ccccc1-c1cn[nH]c1-c1ccc(OCc2ccc(F)cc2)cc1O	i	u	7.94µM*	u	-14.5%	-34.8%
Cc1cc(C)c2nc(SC(C)C(=O)NCC(=O)Nc3ccc(F)c(F)c3F)cc(C)c2c1 (centres undefined)	i	20.9%	-3.9%	-9.4%	-22.9%	29.0%
Cc1cccc(-n2ccnc2SCC(=O)Nc2cccc3ccccc23)c1	i	2.9%	x	x	u	-21.7%
CN(NS(=O)(=O)c1ccc(Cl)cc1)c1ncc(C(F)(F)F)cc1Cl	i	-15.6%	2.24µM*	3.16µM*	-1.1%	-22.2%
COc1ccc(C)cc1NC(=O)C(=O)NCCc1csc(-c2ccc(C)cc2)n1	x	0.0%	x	x	x	-4.7%
O=C(Nc1nc2cc3c(cc2s1)OCCO3)c1ccncc1	i	-30.0%	-30.3%	-21.2%	32.2%	-10.4%
CCc1ccccc1NC(=S)N1CCCCCC1	i	-7.1%	14.1µM*	u	-8.0%	-1.4%
SMILES	S2 tox	TGFb inhibitor	RORg inh	VP16 counter	ATXN2 expr inh	HepG2 tox
Cc1cc(C)cc(-n2cc[nH]c2=S)c1	i	-3.7%	7.08µM*	10µM*	3.3%	1.8%
COc1ccccc1-c1ccc(=O)n(CC(=O)NC2CCc3ccccc32)n1 (centres undefined)	i	-8.3%	3.55µM*	u	5.1%	-13.4%
O=C(Nc1ccc([N+](=O)[O-])cc1)Nc1nc(-c2ccc(Cl)s2)cs1	14.1µM*	u	3.98µM*	0.891µM*	7.94µM*	10µM*
CC(=O)Cc1nsc(NC(=O)c2cn(-c3ccccc3)nc2-c2ccc(Br)cc2)n1	x	3.9%	u	14.1µM*	x	4.5%
CC(NC(=O)c1ccc2c(c1)sc1nc(-c3ccccc3)cn12)C12CC3CC(CC(C3)C1)C2 (centres undefined)	x	-8.9%	x	x	x	-22.8%
CC(C)(C)C(=O)NC(=S)NNC(=O)c1sc2ccccc2c1Cl	x	-20.0%	0.631µM*	0.562µM*	17.8µM*	11.2µM*
CN(C(=O)c1cnn(-c2nccc(-c3ccccc3C(F)(F)F)n2)c1C1CC1)C1CCOC1 (centres undefined)	i	x	x	x	x	x
Cc1cc(S(=O)(=O)NCCC2=CCCCC2)ccc1Br	i	u	x	x	-10.4%	-29.5%
Cc1ccc(CSc2nc3cccnc3n2Cc2ccc(C(=O)NC3CCCCC3)cc2)cc1	x	-18.1%	x	x	x	-24.3%
CCCCCCCCCCCCCCCCCCN(CCCCCCCCCCCCCCCCCC)c1ccc(C=O)cc1	x	1.2%	x	x	x	3.5%
Oc1cccc(-c2nc(-c3cccs3)c(-c3cccs3)[nH]2)c1	x	14.1µM*	x	x	x	-85.8%
CC(C)C[C@H](NC(=O)c1nc[nH]c1C(=O)N[C@@H](CC(C)C)C(=O)OCc1ccccc1)C(=O)OCc1ccccc1	u	u	7.08µM*	u	-15.3%	-25.0%
CC(=O)Oc1ccc2c(c1)OC(c1ccccc1)CC21CC(C)(C)NC(=S)N1 (centres undefined)	i	3.0%	10µM*	u	-8.3%	1.0%
COc1cc(NC(=O)c2ccc(Cl)cc2Cl)ccc1-c1cc2ccccc2oc1=O	i	12.6µM*	-10.1%	u	-23.4%	11.2µM*
COc1ccc(Cl)cc1NC(=O)CN(C)CC(=O)Nc1cccc(S(=O)(=O)N2CCCC2)c1	i	-13.4%	x	x	-23.3%	-1.3%
CCCc1cc(C(=O)NNC(=S)NCC2CCCO2)cs1 (centres undefined)	i	31.8%	-6.8%	-20.0%	-3.2%	6.8%
COc1ccc(/C=C\C(=O)NCC(=O)N/N=C/c2cccc(OC)c2O)cc1	i	-5.4%	1.58µM*	7.94µM*	u	-10.1%
NC(=S)N/N=C/c1ccc(-c2cc(Cl)cc(Cl)c2)o1	u	u	1.26µM*	3.98µM*	-7.6%	-27.7%
O=C1C([N+](=O)[O-])=C(O)c2cccc3cccc1c23	x	x	u	17.8µM*	x	x
COC(=O)c1cc2oc3ccccc3c2n1CC(=O)Nc1ccc(C)cc1C	i	0.0%	x	x	3.4%	-9.7%
Cc1nc(SCC(=O)N2CCN(c3ccccc3)CC2)n[nH]1	i	17.3%	5.2%	-6.5%	-9.9%	10.2%
CCOC(=O)c1cc(S(=O)(=O)Nc2ccc(OC(F)(F)F)cc2)[nH]n1	i	-4.8%	x	x	1.4%	-31.7%
